Reference: the supplement of paper PMC6555819

Assays:
Assay in all cases: PBM binding z-score (relative to random genomic background probes); higher = stronger binding; sequences stand for … in GC…GCGATTGACAGCGTAGAATGAAGG
[1] = test system: RARb homodimer (NR concentration 270 nM)
Outline: (§1)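 Regression normalization was applied to scanned fluorescence from custom Agilent 4×180K protein-binding microarrays. Before scanning, arrays were incubated 1 h with ligand-free nuclear receptor dimers, and binding was detected with antibodies against each partner (one per run). Binding z-scores use the random background probes as reference.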

[2] = test system: RARg:RXRa (NR concentration 270 nM, RXRa partner concentration 90 nM)
Outline: as §1

[3] = test system: RARg homodimer (NR concentration 270 nM)
Outline: as §1

[4] = test system: RXRa DBDmut IVT, anti-RXR (DBD mutation: RXRa K156A/R161A, NR concentration 90 nM)
Outline: as §1

[5] = test system: RXRa homodimer (NR concentration 180 nM)
Outline: as §1

[6] = test system: THRa:RXRa (NR concentration 90 nM, RXRa partner concentration 90 nM)
Outline: as §1

[7] = test system: THRa homodimer (NR concentration 90 nM)
Outline: as §1

[8] = test system: VDR homodimer (NR concentration 270 nM)
Outline: as §1

| Sequence | PBM binding z-score [1] | PBM binding z-score [2] | PBM binding z-score [3] | PBM binding z-score [4] | PBM binding z-score [5] | PBM binding z-score [6] | PBM binding z-score [7] | PBM binding z-score [8] |
| --- | --- | --- | --- | --- | --- | --- | --- | --- |
| TCTTGTTGATCAGCAGGTTAAGAAAGCTGGCCAA | 0.158 | -0.129 | -0.598 | 0.635 | 0.257 | 0.181 | -0.779 | -0.748 |
| TATACAGGGTCAACGGCCAGAGTACGAATGTCGA | 3.43 | 5.83 | 5.47 | 2.75 | 6.28 | 3.46 | 1.05 | 2.95 |
| CTCGAAAGGTCGGTTGAGGTAAGTATACGGATAA | 1.72 | 2.37 | 2.35 | 0.522 | 1.83 | 4.54 | 0.648 | 0.257 |
| CGACCAAGGTGAACAAGGTCGTTGATTACTATTC | 2.12 | 1.92 | 1.56 | 0.907 | 2.13 | 3.35 | 1.68 | 1.82 |
| ATCTCTAGGTGAGACTCAGTTCAGTGAAGAACGC | 0.564 | 0.527 | 0.376 | 0.062 | 0.00106 | 0.954 | 0.42 | 0.761 |
| AGTCAAACTTCATCTAGGTAACGTAAGATATGCT | -0.47 | -0.19 | 0.544 | 0.281 | 0.109 | 0.484 | 0.329 | -0.372 |
| GGAACGAGGGCAAATTTGATAGCATCTGTCGACG | 0.969 | 1.06 | 1.73 | 2.41 | 0.93 | 0.959 | -0.432 | 0.807 |
| CCGACTGGGGCCAGGTTACCATAACGCACAGCCA | 0.918 | 0.349 | 0.638 | -0.672 | 0.426 | 0.785 | 0.378 | -0.444 |
| CGAACCAGGTCAAGGACAGTGAATCTCCGCACGC | 3.09 | 3.99 | 4.33 | 2.23 | 3.47 | 3.82 | 2.79 | 1.05 |
| CTACCAAGGTGAACAATGTCGTTGATTACTATTC | 1.24 | 0.711 | 0.812 | 0.62 | 0.563 | 2.04 | 1.01 | 0.118 |
| CCTCACGGGTCAAGGTTATAGCACGGGTGGTACG | 3.31 | 4.6 | 4.55 | -0.168 | 4.92 | 2.82 | 0.624 | 1.18 |
| TCTGCTAGGTCAGTTGGTCAGCTACCGAGCTGCC | 2.77 | 2.45 | 3.07 | 0.34 | 0.83 | 1.22 | -0.00528 | -0.907 |
| TCTGCTAGGTAAGTTGGTCAGCTAACGAGCTGCC | -0.545 | -0.54 | -0.71 | 0.107 | -0.613 | -0.549 | -0.918 | -0.989 |
| CGAACTAGGTCATTGACAGGACAGTTAATAGTAA | 2.42 | 4.65 | 4.41 | 2.52 | 2.86 | 2.77 | 0.893 | 1.27 |
| CCTACTGGGCCAAAGGTCACTGATTCCAATGCTC | 4.91 | 6.24 | 5.46 | 0.634 | 7.03 | 3.42 | 1.29 | 1.88 |
| CGTCCAAGGTCAATGCTAGGTCAATGAAAGCATT | 5.08 | 7.66 | 6.89 | 3.4 | 5.18 | 4.57 | 3.59 | 3.48 |
| CCTGCTAGGTCAATGGTCAGCTGAAGCAGCTCGC | 3.18 | 3.7 | 4.37 | 1.85 | 2.2 | 2.36 | 0.335 | 0.0523 |
| ACTAGCAGGCCCAGTTTGGGTCACTCAAACAAAG | 1.42 | 0.324 | 0.28 | -0.882 | 0.398 | 1.72 | 0.659 | -0.243 |
| ACAGACAGGAGAGTGAAGGTAACTCAGCTGGACG | 0.0737 | 0.0775 | 0.235 | -0.483 | 0.0394 | 0.195 | 0.113 | -0.235 |
| CCAGACAGGTGAGAAGGTAACCCAGCCTCGATTA | 0.888 | 0.695 | 0.557 | -0.131 | 0.558 | 0.444 | 0.455 | -0.253 |
| TCATATAGGTAAAAAGGTGAAAGTCCGTAAGTTA | 2.04 | 2.48 | 1.06 | 1.71 | 2.42 | 1.55 | 0.644 | 0.718 |
| TCGAGTAGGTTTCCAATGGGGCATTCAGCTTTCT | -0.0582 | -0.76 | -0.806 | 0.449 | -0.581 | -0.683 | -0.262 | -0.443 |
| TGAATGAGGTTCTAAGATCAGGGAACGTTGCAAA | -0.907 | -0.113 | -0.275 | -0.623 | -0.155 | -0.125 | -0.86 | -0.351 |
| AGAATGAGGTAAAGATCAGGGAAACAGAATACAT | 0.102 | 0.258 | 0.491 | -0.375 | 0.406 | 1.79 | 0.604 | -0.343 |
| AATACAGGCTCACTAGGCCAGAGTAGGTACGAAT | -0.345 | -0.402 | -0.0557 | -0.214 | -0.169 | -0.688 | -0.397 | -0.126 |
| CCTCCTAGGTCAATGGTCAGCTAAAGCAGCTCGC | 3.17 | 3.66 | 4.2 | 1.03 | 2.16 | 2.61 | 1.17 | 0.912 |
